The structures appear in SMILES notation. Inconclusive results are not listed. Some structures have more than one record in an assay (separate samples or runs), and their calls can disagree. The source made the active and inactive calls. How the source made its calls, unless noted: active means hit-call score of the fitted dose curve at least 0.9, where 1 is the maximum; inconclusive means response in the unintended direction; inactive means score below 0.9.

17 compounds from PubChem BioAssay (EPA / NIEHS) can be followed below.

For assay [1], the target named is Estrogen receptor (Homo sapiens) (UniProt P03372). In words: OT_ERa_GFPERaERE_0480: Odyssey Thera (OT) 8-hour HeLa Transcription Induction Assay for Estrogen Receptor (AID 2283381; active means hit-call score of the fitted dose curve at least 0.9, where 1 is the maximum; inactive means score below 0.9). In outline: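 Human cervical HeLa cells were treated for 8 hours, after which ERE-driven GFP induction was measured by fluorescence microscopy; increases over DMSO baseline defined activity.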

The target is the same in assay [2]. As to the kind of experiment: OT_ERa_GFPERaERE_0120: Odyssey Thera (OT) 2-hour HeLa Transcription Induction Assay for Estrogen Receptor (AID 2283382). Summed up:
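Cells (human cervical HeLa) receive compound, incubate 2 hours, then are imaged for fluorescent reporter induction. Images are quantified by high content analysis, and activity is fitted as gain of signal against DMSO.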

In assay [3] the target is Retinoic acid receptor RXR-alpha (Homo sapiens) (UniProt P19793). As to the kind of experiment: OT_NURR1_NURR1RXRa_0480: Odyssey Thera (OT) 8-hour HEK293T Protein Complementation Assay for Nurr1/retinoid X receptor (RXR) (AID 2283385). In outline: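 Interaction of bait and prey reconstitutes a functional reporter, whose fluorescence was measured in HEK293T cells dosed with compound for 8 hours. Signal gain relative to DMSO defined the single endpoint.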

For assay [4] the target is unchanged. As to the kind of experiment: OT_NURR1_NURR1RXRa_1440: Odyssey Thera (OT) 24-hour HEK293T Protein Complementation Assay for Nurr1/retinoid X receptor (RXR) (AID 2283386). Summed up:
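Steps: fragment-tagged Nurr1 and RXRα expressed in HEK293T; compounds added; after 24 h, complemented reporter quantified by fluorescence intensity; signal increase over DMSO fitted as the single endpoint.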

The target in assay [5] is Peroxisome proliferator-activated receptor gamma (Homo sapiens) (UniProt P37231). As to the kind of experiment: OT_PPARg_PPARgSRC1_0480: Odyssey Thera (OT) 8-hour Protein-Complementation Assay for Peroxisome Proliferator-activated Receptor Gamma / SRC-1 Co-activator (AID 2283387).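 Further: nuclear to cytoplasmic split Venus YFP fluorescence ratio reporting PPARg SRC-1 interaction.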 In outline: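 Split-YFP (IFP1/IFP2) PPARg/SRC-1 reporter, HEK293T, 37 °C, 5% CO2; 8 h compound; formaldehyde fix + Draq5; high-content imaging, N/C ratio, ≥350 cells/image, positive direction vs DMSO.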

Assay [6] has as its target mouse Estrogen Receptor alpha (Era), Esr1 (gene 13982) (UniProt P19785). As to the kind of experiment: NVS_NR_mERa: NovaScreen (NVS) Nuclear Receptor Binding Assay for mouse Estrogen Receptor alpha (Era) (AID 2283378).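 Further: hit means loss of bound radioligand signal relative to DMSO.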 Summed up:
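Filter scintillation counts of bound radioligand, measured 18 h post-dose, gave the readout; decreased signal relative to DMSO controls indicated displacement from mouse Era. Primary screen ran in duplicate at 25 uM; active chemicals were retested across concentrations.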

For assay [7], the target named is Estrogen receptor beta (Homo sapiens) (UniProt Q92731). In words: OT_ER_ERbERb_1440: Odyssey Thera (OT) 24-hour HEK293T Protein-Complementation Assay for Estrogen Receptor-beta/-beta Homodimer (AID 2283380).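 Further: scored as signal increase over DMSO baseline for both agonists and antagonists.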 In outline: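 HEK293T cells stably expressing ER beta LBD (aa 310-547) homodimer fragment-complementation reporter, dosed 24 h. Cells formaldehyde-fixed, Draq5-stained; gain in nuclear (agonist) or nuclear plus cytoplasmic (antagonist) fluorescence versus DMSO read by laser scanning cytometry.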

Assay [8] has as its target Agonist Androgen Response Element (ARE), AR (gene 367) (UniProt P10275). As to the kind of experiment: OT_AR_ARELUC_AG_1440: Odyssey Thera (OT) 24-hour CHO-K1 Luciferase Assay for Agonist Androgen Response Element (ARE) (AID 2283379). Summed up: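 Gain-of-signal reporter endpoint: cells (CHO-K1, hamster) are treated 24 h, luciferin/ATP reagent added, and luminescence compared with DMSO baseline.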

Assay [9] has as its target Bile acid receptor (Homo sapiens) (UniProt Q96RI1). As to the kind of experiment: OT_FXR_FXRSRC1_0480: Odyssey Thera (OT) 8-hour HEK293T Protein-Complementation Assay for Farnesoid X receptor/SRC-1 Co-activator (AID 2283383). Summed up:
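PCA, HEK293T, 8 h compound exposure; FXR–SRC-1 binding reconstitutes split reporter; fluorescence intensity; positive-direction fit vs DMSO.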

The target is the same in assay [10]. As to the kind of experiment: OT_FXR_FXRSRC1_1440: Odyssey Thera (OT) 24-hour HEK293T Protein-Complementation Assay for Farnesoid X receptor/SRC-1 Co-activator (AID 2283384). In outline:
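Measures ligand-driven FXR–SRC-1 co-activator recruitment in HEK293T via fragment complementation, fluorescence intensity at 24 h. DMSO served as negative control and baseline for gain-of-signal fitting.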

Assay [11] has as its target human Dopamine Transporter (DAT), SLC6A3 (gene 6531) (UniProt Q01959). In words: NVS_TR_hDAT: NovaScreen (NVS) Transporter Assay for human Dopamine Transporter (DAT) (AID 2283374).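 Further: activity means loss of bound radioligand signal relative to DMSO.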 Summed up: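 hDAT membranes + tritiated/iodinated radioligand, competitive displacement; 1 h; filter scintillation readout. Single conc 25 uM (duplicate), then conc-response for actives. DMSO = negative control.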

Sequence of Peroxisome proliferator-activated receptor gamma (Homo sapiens) (P37231 whole entry, looked up): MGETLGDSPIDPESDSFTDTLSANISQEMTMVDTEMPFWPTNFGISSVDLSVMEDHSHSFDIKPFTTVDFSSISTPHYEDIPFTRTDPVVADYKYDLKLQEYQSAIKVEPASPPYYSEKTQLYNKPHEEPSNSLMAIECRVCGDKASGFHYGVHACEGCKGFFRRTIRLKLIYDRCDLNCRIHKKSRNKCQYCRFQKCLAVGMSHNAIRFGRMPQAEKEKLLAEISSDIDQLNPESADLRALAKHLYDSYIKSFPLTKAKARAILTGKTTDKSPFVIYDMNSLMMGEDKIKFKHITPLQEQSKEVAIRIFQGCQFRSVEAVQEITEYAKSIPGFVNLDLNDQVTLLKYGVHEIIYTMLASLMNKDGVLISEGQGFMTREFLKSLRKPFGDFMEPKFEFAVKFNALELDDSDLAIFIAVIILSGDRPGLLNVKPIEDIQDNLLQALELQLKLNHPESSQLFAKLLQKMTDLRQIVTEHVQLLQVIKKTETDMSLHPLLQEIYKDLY
Sequence of Estrogen receptor (Homo sapiens) (P03372 whole entry, looked up): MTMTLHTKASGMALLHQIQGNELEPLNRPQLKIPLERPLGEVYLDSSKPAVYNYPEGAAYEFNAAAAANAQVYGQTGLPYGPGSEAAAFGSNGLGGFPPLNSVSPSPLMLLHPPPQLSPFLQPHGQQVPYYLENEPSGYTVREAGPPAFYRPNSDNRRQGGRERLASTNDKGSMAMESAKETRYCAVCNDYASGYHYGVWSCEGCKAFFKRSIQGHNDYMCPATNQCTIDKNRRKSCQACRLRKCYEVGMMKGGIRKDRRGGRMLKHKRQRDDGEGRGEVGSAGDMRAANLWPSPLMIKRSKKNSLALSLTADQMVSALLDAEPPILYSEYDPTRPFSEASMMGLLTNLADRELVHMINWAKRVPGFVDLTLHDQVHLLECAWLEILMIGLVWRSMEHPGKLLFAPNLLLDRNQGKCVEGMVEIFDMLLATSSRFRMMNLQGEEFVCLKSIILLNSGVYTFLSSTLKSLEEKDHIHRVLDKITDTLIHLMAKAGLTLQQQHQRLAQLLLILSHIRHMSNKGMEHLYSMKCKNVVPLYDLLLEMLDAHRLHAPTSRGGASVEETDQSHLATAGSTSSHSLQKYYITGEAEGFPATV
Sequence of Retinoic acid receptor RXR-alpha (Homo sapiens) (P19793 whole entry, looked up): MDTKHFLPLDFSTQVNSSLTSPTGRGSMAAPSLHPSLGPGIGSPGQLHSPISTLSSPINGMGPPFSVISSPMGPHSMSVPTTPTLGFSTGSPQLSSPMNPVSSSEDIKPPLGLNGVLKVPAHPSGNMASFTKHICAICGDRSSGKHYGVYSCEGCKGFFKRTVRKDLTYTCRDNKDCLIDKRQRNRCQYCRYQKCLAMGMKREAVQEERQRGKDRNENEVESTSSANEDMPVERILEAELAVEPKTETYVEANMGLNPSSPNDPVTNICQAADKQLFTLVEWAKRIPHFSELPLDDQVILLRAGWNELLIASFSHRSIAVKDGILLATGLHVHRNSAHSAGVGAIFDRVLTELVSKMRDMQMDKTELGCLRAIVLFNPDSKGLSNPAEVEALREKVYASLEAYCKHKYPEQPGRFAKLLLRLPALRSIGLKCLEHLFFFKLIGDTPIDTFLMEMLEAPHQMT
Sequence of Bile acid receptor (Homo sapiens) (Q96RI1 whole entry, looked up): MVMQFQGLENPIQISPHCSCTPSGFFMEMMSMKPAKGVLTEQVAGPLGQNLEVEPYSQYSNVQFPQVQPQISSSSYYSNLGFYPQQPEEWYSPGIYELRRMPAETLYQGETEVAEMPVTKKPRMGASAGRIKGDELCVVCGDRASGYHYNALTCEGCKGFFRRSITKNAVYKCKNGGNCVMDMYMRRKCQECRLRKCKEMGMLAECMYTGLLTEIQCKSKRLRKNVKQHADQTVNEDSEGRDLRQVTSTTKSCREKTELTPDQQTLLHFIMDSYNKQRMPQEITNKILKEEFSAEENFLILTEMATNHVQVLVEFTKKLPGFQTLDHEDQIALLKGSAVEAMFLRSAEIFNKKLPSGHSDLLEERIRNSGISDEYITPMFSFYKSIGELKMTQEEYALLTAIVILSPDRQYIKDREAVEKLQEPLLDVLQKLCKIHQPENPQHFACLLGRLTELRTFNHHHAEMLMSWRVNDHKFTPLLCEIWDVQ
Sequence of Estrogen receptor beta (Homo sapiens) (Q92731 whole entry, looked up, the tested form may be a part): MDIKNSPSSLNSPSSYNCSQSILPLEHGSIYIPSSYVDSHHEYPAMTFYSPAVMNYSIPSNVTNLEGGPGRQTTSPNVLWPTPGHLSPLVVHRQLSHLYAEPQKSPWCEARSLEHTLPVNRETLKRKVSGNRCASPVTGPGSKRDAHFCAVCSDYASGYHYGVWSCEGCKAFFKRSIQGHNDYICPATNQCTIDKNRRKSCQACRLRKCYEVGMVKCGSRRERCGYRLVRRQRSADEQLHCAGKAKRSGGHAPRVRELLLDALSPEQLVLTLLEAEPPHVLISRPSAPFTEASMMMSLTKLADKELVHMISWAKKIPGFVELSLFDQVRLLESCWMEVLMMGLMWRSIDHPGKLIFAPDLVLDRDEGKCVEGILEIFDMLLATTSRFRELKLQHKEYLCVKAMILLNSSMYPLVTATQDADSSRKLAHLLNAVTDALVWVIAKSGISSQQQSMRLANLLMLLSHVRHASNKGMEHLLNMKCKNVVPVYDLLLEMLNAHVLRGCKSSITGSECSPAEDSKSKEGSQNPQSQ
Sequence of mouse Estrogen Receptor alpha (Era), Esr1 (gene 13982) (P19785 whole entry, looked up): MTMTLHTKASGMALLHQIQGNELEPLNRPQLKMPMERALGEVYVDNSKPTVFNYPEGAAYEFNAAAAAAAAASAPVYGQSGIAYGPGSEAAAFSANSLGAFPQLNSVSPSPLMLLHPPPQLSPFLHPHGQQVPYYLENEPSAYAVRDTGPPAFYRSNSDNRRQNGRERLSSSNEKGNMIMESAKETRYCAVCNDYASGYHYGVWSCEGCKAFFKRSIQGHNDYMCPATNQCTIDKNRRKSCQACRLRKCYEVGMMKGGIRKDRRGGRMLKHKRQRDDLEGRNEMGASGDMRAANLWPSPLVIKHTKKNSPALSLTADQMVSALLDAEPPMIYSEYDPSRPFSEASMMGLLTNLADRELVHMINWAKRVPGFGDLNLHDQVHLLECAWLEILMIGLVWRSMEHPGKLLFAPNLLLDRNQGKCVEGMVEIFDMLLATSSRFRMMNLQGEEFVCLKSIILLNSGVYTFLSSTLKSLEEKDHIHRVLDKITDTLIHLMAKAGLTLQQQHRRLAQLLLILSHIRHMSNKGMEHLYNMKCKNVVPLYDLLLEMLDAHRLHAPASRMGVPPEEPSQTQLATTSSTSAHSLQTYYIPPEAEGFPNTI
Sequence of Agonist Androgen Response Element (ARE), AR (gene 367) (P10275 whole entry, looked up): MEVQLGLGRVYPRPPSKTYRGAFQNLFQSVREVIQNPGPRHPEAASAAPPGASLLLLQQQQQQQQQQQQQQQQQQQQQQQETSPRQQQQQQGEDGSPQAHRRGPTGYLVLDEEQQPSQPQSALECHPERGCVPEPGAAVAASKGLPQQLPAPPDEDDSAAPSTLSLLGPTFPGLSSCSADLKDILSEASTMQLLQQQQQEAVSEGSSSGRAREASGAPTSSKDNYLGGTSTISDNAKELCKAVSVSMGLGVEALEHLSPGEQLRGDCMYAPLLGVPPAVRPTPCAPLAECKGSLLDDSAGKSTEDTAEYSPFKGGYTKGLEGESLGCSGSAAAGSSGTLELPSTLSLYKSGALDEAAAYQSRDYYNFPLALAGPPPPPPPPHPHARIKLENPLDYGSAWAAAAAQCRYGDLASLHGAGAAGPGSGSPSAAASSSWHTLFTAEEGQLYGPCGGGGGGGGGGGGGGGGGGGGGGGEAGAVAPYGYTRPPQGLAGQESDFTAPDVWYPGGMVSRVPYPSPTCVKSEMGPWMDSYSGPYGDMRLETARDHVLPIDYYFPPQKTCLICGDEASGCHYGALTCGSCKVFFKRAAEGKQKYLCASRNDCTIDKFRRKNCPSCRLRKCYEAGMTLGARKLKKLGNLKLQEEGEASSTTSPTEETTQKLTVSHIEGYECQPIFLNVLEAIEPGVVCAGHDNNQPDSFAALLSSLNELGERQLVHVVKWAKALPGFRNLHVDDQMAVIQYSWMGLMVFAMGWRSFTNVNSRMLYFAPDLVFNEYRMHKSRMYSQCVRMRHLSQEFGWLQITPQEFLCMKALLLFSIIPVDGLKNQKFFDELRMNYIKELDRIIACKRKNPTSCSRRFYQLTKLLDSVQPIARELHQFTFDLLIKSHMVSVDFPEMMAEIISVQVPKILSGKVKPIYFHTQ
Sequence of human Dopamine Transporter (DAT), SLC6A3 (gene 6531) (Q01959 whole entry, looked up): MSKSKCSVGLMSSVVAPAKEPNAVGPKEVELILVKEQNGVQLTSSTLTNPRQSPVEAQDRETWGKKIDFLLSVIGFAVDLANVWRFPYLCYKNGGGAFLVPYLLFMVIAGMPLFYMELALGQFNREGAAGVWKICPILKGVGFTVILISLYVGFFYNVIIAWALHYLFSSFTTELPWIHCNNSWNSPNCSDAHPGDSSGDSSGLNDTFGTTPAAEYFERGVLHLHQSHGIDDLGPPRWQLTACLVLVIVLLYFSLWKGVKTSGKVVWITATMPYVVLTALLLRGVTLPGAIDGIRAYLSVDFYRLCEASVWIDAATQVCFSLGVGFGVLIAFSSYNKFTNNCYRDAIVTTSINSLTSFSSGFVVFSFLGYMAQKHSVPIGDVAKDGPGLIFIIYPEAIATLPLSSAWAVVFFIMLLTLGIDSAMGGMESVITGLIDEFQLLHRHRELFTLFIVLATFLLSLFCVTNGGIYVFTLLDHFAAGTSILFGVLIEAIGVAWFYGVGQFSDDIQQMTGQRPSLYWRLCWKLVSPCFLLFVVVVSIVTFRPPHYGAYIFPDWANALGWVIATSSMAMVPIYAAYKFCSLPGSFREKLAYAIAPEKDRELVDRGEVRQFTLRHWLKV

In the case of `CCOP(=S)(OCC)SCSC(C)(C)C`, the outcome in assay [1], in [2], in assay [3], in assay [4] and in assay [5] was inactive.
Consider `C=CC(N)=O`, for which the compound was called inactive in [1], in assay [2], in [3] and in assay [4].
Regarding `CCOCCOC(C)=O`, the outcome in assay [6], in assay [1], in assay [2], in assay [3] and in [5] was inactive.
Turning to `CCC(C)(CC)c1cc(NC(=O)c2c(OC)cccc2OC)on1`, the outcome in [7], in assay [3], in [4] and in [5] was inactive.
`O=C(NC(=O)c1c(F)cccc1F)Nc1cc(Cl)c(OC(F)(F)C(F)F)c(Cl)c1`: the outcome in [8], in assay [7], in assay [1], in assay [2], in [3] and in assay [4] was inactive. Besides, the compound was classed as inactive in assay [5].
For the compound `Clc1ccc(Cl)cc1`, the compound was called inactive in [7], in assay [1], in assay [2], in assay [3] and in [5].
In the case of `Cc1ccccc1[N+](=O)[O-]`, the call in assay [7], in assay [1], in [2], in assay [3], in [4] and in assay [5] was inactive.
As to `c1cc2ccc3cccc4ccc(c1)c2c34`, the compound was classed as inactive in [8], in [1], in assay [2], in assay [9], in assay [10] and in [3]. For the same compound, the compound was called inactive in assay [4] and in [5].
For the compound `Cc1ccccc1O`, the call in [7], in assay [1], in assay [2], in [3], in assay [4] and in assay [5] was inactive.
Turning to `Cc1cc(-c2ccc(N)c(C)c2)ccc1N`, the AC50 is 19.5 µM (active) in assay [11], 0.999 µM (active) in [6], 37.2 µM (active) in assay [1] and 50 µM (active) in assay [2]. The compound was classed as inactive in assay [6], in assay [1], in [2], in assay [3], in assay [4] and in assay [5].
On to `Cc1cccc([N+](=O)[O-])c1`, for which the compound was classed as inactive in [1], in assay [2] and in assay [5].
Consider `C1CC2OC2CC1C1CO1` (stereo unspecified), for which the compound was called inactive in assay [7], in assay [1], in assay [2], in assay [9], in [10] and in assay [3]. The outcome in assay [4] and in [5] was inactive.
With `C=CC(=O)NCNC(=O)C=C`, the call in [6], in [7], in [1], in assay [2], in assay [3] and in assay [4] was inactive. Also, the compound was classed as inactive in assay [5].
As for `CN(C)c1nc(=O)n(C2CCCCC2)c(=O)n1C`, the result in [7], in assay [1], in assay [2], in assay [9], in assay [10] and in assay [3] was inactive. Also, the compound was classed as inactive in assay [4] and in assay [5].
`ClC1=C(Cl)[C@]2(Cl)[C@@H]3[C@@H](Cl)[C@H]4O[C@H]4[C@@H]3C1(Cl)C2(Cl)Cl`: the AC50 in assay [7] was 14.4 µM (active); in [3] it was 79.6 µM (active); in assay [4], 86 µM (active). For the same compound, the call in [1], in [2], in [3], in assay [4] and in assay [5] was inactive.
Regarding `ClC1=C(Cl)[C@]2(Cl)[C@@H]3[C@H]4C[C@H]([C@@H]5O[C@H]45)[C@@H]3[C@@]1(Cl)C2(Cl)Cl`, the call in assay [6], in assay [1], in assay [3], in assay [4] and in [5] was inactive.
In the case of `CCCCCCOC(=O)c1ccccc1C(=O)OCCCCCC`, the compound was called inactive in assay [11], in [6], in assay [1], in [2], in assay [3] and in assay [4]. The compound was classed as inactive in [5].
